Results with a measured potency or affinity are listed apart.
Target: CAAX prenyl protease 2 (Homo sapiens) (UniProt Q9Y256)
Test: human Rce1 protease inhibitors, dose response, biochemical, yeast membranes, quenched-peptide fluorescence, cherry-pick (AID 588849)
Conditions: yeast membrane fractions expressing human Rce1, quenched-peptide fluorescence, 4 h; series mostly up to 10 µM; activity change, negative = inhibition: at the top concentration; call rule not given here

CAAX prenyl protease 2 (Homo sapiens), sequence (Q9Y256 whole entry, looked up): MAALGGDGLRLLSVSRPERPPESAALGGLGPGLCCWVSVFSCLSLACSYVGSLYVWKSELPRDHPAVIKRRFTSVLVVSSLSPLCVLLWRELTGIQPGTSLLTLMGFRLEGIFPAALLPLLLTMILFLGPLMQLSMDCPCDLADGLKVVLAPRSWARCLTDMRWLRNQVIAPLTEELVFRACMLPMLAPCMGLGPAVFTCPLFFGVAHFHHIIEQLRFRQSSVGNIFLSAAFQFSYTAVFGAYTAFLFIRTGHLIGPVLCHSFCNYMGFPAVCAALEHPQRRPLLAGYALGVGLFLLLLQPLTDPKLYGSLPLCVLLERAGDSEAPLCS

Activity change, negative = inhibition, inactive:
O=C(O)CCC(=O)c1ccc(-c2ccccc2)cc1 -1.99%
CN(C)CC(C)(C)CNC(=S)NCc1ccc2c(c1)OCO2 -17.6%
CCOC(=O)C[n+]1ccc2c([nH]c3ccccc32)c1C 7.21%
CC(C)N1CCN(Cc2ccc(OCc3ccccc3)cc2)CC1CCO (centres undefined) 8.65%
COc1ccc(C)cc1NC(=O)CCC(=O)Nc1ccc2nc(N3CCN(C)CC3)cc(C)c2c1 72.4%
N/C(Cc1ccc([N+](=O)[O-])cc1)=N\OC(=O)c1ccc2ccccc2c1 -1.34%
O=S(=O)(CC(CN1CCOCC1)N1CCOCC1)c1ccccc1 (centres undefined) 7.37%
CC(=O)NC(Cc1c[nH]c2ccccc12)C(=O)O (centres undefined) -6.1%
COC(=O)c1ccccc1NC(=O)NCc1cccnc1 -5.73%
Cc1ccc(S(=O)(=O)CC(=O)N2CCN(c3ccccc3F)CC2)cc1 10.6%
CCCCOc1ccc(-c2cc(C(F)(F)F)c(C#N)c(SCC(=O)O)n2)cc1 10.3%
Cc1cc(C)cc(N2CC(O)=C(c3nc4ccccc4c(=O)[nH]3)C2=N)c1 -1.37%
O=C(Nc1ncccn1)c1ccc([N+](=O)[O-])cc1 3.15%
CCCCCCCCNC(C)C(O)c1ccc(SC(C)C)cc1 (centres undefined) -17.8%
CCC(=O)Nc1cccc(NC(=S)NC(=O)c2cccs2)c1 -15.7%
COC(C[C@H](O)C[C@H](O)[C@@H](C)OCc1ccccc1)OC 6.23%
CCOc1ccc(N(CC(=O)NC2CC3CCC2C3)S(=O)(=O)c2ccccc2)cc1 (centres undefined) -0.176%
Cc1cc2nn(-c3cccc4ccccc34)nc2cc1NC(=O)c1cccs1 95.4%
O=C(CN1CCC(NC(=O)c2ccc(Br)cc2)CC1)NCc1cccs1 -4.21%

Reference: PubChem BioAssay AID588849 (Broad Institute, 2011)
